“And” between values parts separate entries of the source, which are not always exact repeats. Equal entries are not always repeated. The campaign covered roughly 5,500 compounds. About 2,000 (36%) were called active. Not shown: some 18% with an inconclusive outcome. Rule as the data show it: active = normalized growth mostly below about 0.91 (no sharp cut-off); inconclusive = no clear call, values can overlap the other calls; inactive = mostly above about 0.92. The list shows a part of the results.
Assay: chemical genetic growth profiling, strain panel (AID 1159580);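 also: tested at 20 µM; growth read once vehicle control cultures reached saturation at 30 °C; 1 = growth at the plate median or of vehicle wells; lower values mean less growth of the strain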
Settings: S. cerevisiae deletion strains, growth OD

Measured: normalized growth

CN(C)CCc1c[nH]c2ccc(CS(=O)(=O)N3CCCC3)cc12
inactive: locus YAL013W, strain DEP1, stronger effect = lower value 0.991 | locus YAL021C, strain ccr4, stronger effect = lower value 0.991 | locus YAL026C, strain drs2, stronger effect = lower value 0.976 | locus YAL030W, strain snc1, stronger effect = lower value 1.01 | locus YBL061C, strain skt5, stronger effect = lower value 1.01 | locus YBR009C, strain hhf1, stronger effect = lower value 0.925 | locus YBR021W, strain FUR4, stronger effect = lower value 1 | locus YBR023C, strain chs3, stronger effect = lower value 0.997 | locus YBR171W, strain sec66, stronger effect = lower value 1 | locus YBR229C, strain ROT2, stronger effect = lower value 0.995 | locus YBR231C, strain swc5, stronger effect = lower value 0.993 | locus YBR279W, strain paf1, stronger effect = lower value 0.986 | locus YCL011C, strain gbp2, stronger effect = lower value 0.982 | locus YCL016C, strain dcc1, stronger effect = lower value 1.02 | locus YCL029C, strain bik1, stronger effect = lower value 0.981 | locus YCL069W, strain vba3, stronger effect = lower value 0.977 | locus YCR088W, strain abp1, stronger effect = lower value 0.986 | locus YDL005C, strain med2, stronger effect = lower value 1.01 | locus YDL035C, strain GPR1, stronger effect = lower value 1.01 | locus YDL040C, strain nat1, stronger effect = lower value 0.99 | locus YDL074C, strain BRE1, stronger effect = lower value 1.05 | locus YDL101C, strain DUN1, stronger effect = lower value 0.987 | locus YDL134C, strain PPH21, stronger effect = lower value 0.99 | locus YDL185W, strain tfp1, stronger effect = lower value 0.979 | locus YDL192W, strain arf1, stronger effect = lower value 0.991 | locus YDR001C, strain nth1, stronger effect = lower value 0.98 | locus YDR069C, strain doa4, stronger effect = lower value 0.992 | locus YDR101C, strain arx1, stronger effect = lower value 0.986 | locus YDR137W, strain rgp1, stronger effect = lower value 0.986 | locus YDR150W, strain NUM1, stronger effect = lower value 0.999 | locus YDR162C, strain NBP2, stronger effect = lower value 1.01 | locus YDR195W, strain ref2 0.937 | locus YDR297W, strain sur2, stronger effect = lower value 0.996 | locus YDR318W, strain mcm21, stronger effect = lower value 0.996 | locus YDR334W, strain swr1, stronger effect = lower value 0.949 | locus YDR335W, strain msn5, stronger effect = lower value 0.982 | locus YDR388W, stronger effect = lower value 0.988 | locus YDR392W, strain spt3, stronger effect = lower value 0.972 | locus YDR502C, strain sam2, stronger effect = lower value 0.989 | locus YEL003W, strain gim4, stronger effect = lower value 0.977 | locus YEL037C, strain rad23, stronger effect = lower value 0.976 | locus YEL061C, strain CIN8 (second series), stronger effect = lower value 0.958 | locus YEL061C, strain CIN8, stronger effect = lower value 1 | locus YER015W, strain faa2, stronger effect = lower value 0.993 | locus YER016W, strain bim1, stronger effect = lower value 1.05 | locus YER110C, stronger effect = lower value 0.99 | locus YER111C, strain swi4, stronger effect = lower value 0.998 | locus YER155C, strain BEM2 (second series), stronger effect = lower value 1.02 | locus YER155C, strain BEM2, stronger effect = lower value 1.02 | locus YER167W, strain BCK2, stronger effect = lower value 0.992 | locus YFR010W, strain ubp6, stronger effect = lower value 0.947 | locus YGL078C, strain dbp3, stronger effect = lower value 0.985 | locus YGL086W, strain mad1, stronger effect = lower value 0.988 | locus YGL167C, strain pmr1, stronger effect = lower value 0.983 | locus YGL173C, strain kem1, stronger effect = lower value 0.958 | locus YGL227W, strain vid30, stronger effect = lower value 0.966 | locus YGL240W, strain doc1, stronger effect = lower value 0.926 | locus YGL248W, strain PDE1, stronger effect = lower value 0.993 | locus YGL253W, strain hxk2, stronger effect = lower value 1 | locus YGR078C, strain PAC10, stronger effect = lower value 1.01 | locus YGR135W, strain pre9, stronger effect = lower value 0.999 | locus YGR229C, strain SMI1, stronger effect = lower value 1.01 | locus YGR252W, strain gcn5, stronger effect = lower value 1.03 | locus YHR013C, strain ard1, stronger effect = lower value 1.02 | locus YHR027C, strain rpn1, stronger effect = lower value 0.984 | locus YHR030C, strain SLT2, stronger effect = lower value 0.995 and 0.96 | locus YHR079C, strain IRE1 (second series), stronger effect = lower value 0.981 | locus YHR079C, strain IRE1, stronger effect = lower value 0.984 | locus YHR094C, strain hxt1, stronger effect = lower value 0.987 | locus YHR129C, strain ARP1, stronger effect = lower value 0.981 | locus YHR142W, strain chs7, stronger effect = lower value 0.976 | locus YHR200W, strain rpn10, stronger effect = lower value 0.991 | locus YIL066C, strain RNR3, stronger effect = lower value 0.998 | locus YIL073C, strain SPO22, stronger effect = lower value 0.999 | locus YIL125W, strain kgd1, stronger effect = lower value 0.994 | locus YIR030C, strain dcg1, stronger effect = lower value 0.983 | locus YJL092W, strain hpr5, stronger effect = lower value 0.99 | locus YJL095W, strain BCK1 (second series), stronger effect = lower value 0.991 | locus YJL095W, strain BCK1, stronger effect = lower value 0.984 and 0.977 | locus YJL115W, strain asf1, stronger effect = lower value 0.987 | locus YJL129C, strain trk1, stronger effect = lower value 0.994 | locus YJL134W, strain LCB3, stronger effect = lower value 0.991 | locus YJL154C, strain vps35, stronger effect = lower value 0.978 | locus YJL164C, strain tpk1, stronger effect = lower value 0.99 | locus YJL166W, strain qcr8, stronger effect = lower value 0.986 | locus YJL168C, strain set2, stronger effect = lower value 0.987 | locus YJL187C, strain SWE1 (second series), stronger effect = lower value 0.986 | locus YJL187C, strain SWE1, stronger effect = lower value 1.01 | locus YJR043C, strain POL32, stronger effect = lower value 0.994 | locus YJR066W, strain TOR1, stronger effect = lower value 0.925
active: locus YDR159W, strain sac3, stronger effect = lower value 0.831
